Assay outcomes from PubChem BioAssay.
This is a sample that favours compounds with a hit; in the whole collection about 3.7% have one here.
PfHsp90 set2 = reduces growth (ATP signal) of yeast expressing P. falciparum Hsp90; 0.32% of 310,000 active; S. cerevisiae expressing PfHsp90, BacTiter-Glo ATP, 48 h; yeast lacking PDR1 and PDR3 efflux regulators; inhibition, % at 9.4 µM;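 active = every replicate shows inhibition above about 80%, whatever the replicate mean, limit read from the data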;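 also: 0% = DMSO neutral controls and 100% = 20 µM radicicol positive controls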
TIM10 inh = TIM10 yeast growth inhibition. S. cerevisiae TIM10 strain growth, BacTiter-Glo luminescence, 24 h. inhibition, % at 10 µM. 1.4% of 330,000 active. AID 463195;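 active = inhibition of 40% or more at the single tested concentration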;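 also: wild-type TIM10 isogenic control strain grown at permissive 25 °C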
Rce1 inhib = blocks yeast Ras-converting enzyme | yeast membranes, quenched prenylated peptide cleavage fluorescence | 0.27% of 290,000 active | Q03530 | calls only;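 active = fall in fluorescence gain of 50% or more versus controls, with final raw signal at or below 3038400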;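 also: plate controls were neutral control wells for no effect and wells lacking membranes for full effect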
Target sequence (Q03530 whole entry, looked up): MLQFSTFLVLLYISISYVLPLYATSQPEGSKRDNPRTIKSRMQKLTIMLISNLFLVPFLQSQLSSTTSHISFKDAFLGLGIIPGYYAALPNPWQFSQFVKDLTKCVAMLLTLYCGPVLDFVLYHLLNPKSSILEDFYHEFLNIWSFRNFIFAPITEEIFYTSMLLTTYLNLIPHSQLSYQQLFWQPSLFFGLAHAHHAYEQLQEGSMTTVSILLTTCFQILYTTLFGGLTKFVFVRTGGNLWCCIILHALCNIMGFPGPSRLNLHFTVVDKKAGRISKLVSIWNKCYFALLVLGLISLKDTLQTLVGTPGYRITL
tim23-1 inh = inhibits growth of tim23-1 mutant yeast; S. cerevisiae tim23-1 growth, BacTiter-Glo luminescence, 24 h; inhibition, % at 20 µM; 1.3% of 330,000 active; AID 463212;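 active = growth inhibition of the mutant yeast at or above 50%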;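 also: temperature-sensitive mutant grown at 25 °C; plate controls were DMSO-treated mutant yeast for no effect and medium wells lacking yeast for full effect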
tim10-1 inh = inhibits growth of tim10-1 mutant yeast; S. cerevisiae tim10-1 ts strain growth, BacTiter-Glo, 24 h; 2.2% of 330,000 active; inhibition, % at 20 µM;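 active = inhibition of at least 40%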;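 also: mutant grown at 25 °C; 0% = DMSO wells with yeast and 100% = wells holding no yeast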
tim10-1 confirm = confirmation of tim10-1 mutant yeast growth inhibitors. shares compounds with tim10-1 inh. S. cerevisiae tim10-1 ts strain growth, BacTiter-Glo, 24 h. inhibition, % at 20 µM. 56% of 7,400 active. AID 463213;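 active = inhibition of yeast growth at or above a set limit in either of two repeat tests at 20 µM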;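 also: tim10-1 mutant grown at permissive 25 °C to find synthetic lethal compounds; 0% = DMSO yeast wells and 100% = medium wells without yeast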
TIM10 conf = confirmation of TIM10 yeast growth inhibitors; S. cerevisiae tim10 strain growth, BacTiter-Glo luminescence, 24 h; shares compounds with TIM10 inh; AID 463215; inhibition, % at 10 µM; 63% of 4,600 active;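 active = inhibition of yeast growth at or above a set limit in either of two replicates at 10 µM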;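 also: this counterscreen used the strain with wild-type TIM10; 0% = yeast with DMSO and 100% = medium wells lacking yeast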
Active calls of the source: *; i = inactive; / = no result given; + = active, no number.

SMILES	PfHsp90 set2	TIM10 inh	Rce1 inhib	tim23-1 inh	tim10-1 inh	tim10-1 confirm	TIM10 conf
O=C(Nc1cccc(Cl)c1)Nc1ccccc1-n1ccnc1	-8	7	i	3	16	/	/
O=C(Nc1nc(-c2ccccc2)cs1)c1ccc(Br)o1	-2	41*	i	50	41*	48*	50*
CCCCS(=O)(=O)/C=C\C=C/S(=O)(=O)CCCC	17	59*	i	43	70*	42*	61*
CC1CCN(C(=S)c2cn(Cc3ccccc3F)c3ccccc23)CC1	-73	42*	i	22	43*	32*	23
COc1ccc(C(=O)n2c(SC)nc3cc4c(cc32)OCCO4)cc1	14	47*	/	44	43*	37*	21
O=C(Nc1nc2c(s1)CCCC2)c1cccs1	54	44*	/	6	44*	30*	12
O=C(CCC(=O)N1CCN(c2ccccn2)CC1)Nc1nnc(C(F)(F)F)s1	-11	22	i	10	30	/	/
Cc1nnc(-c2ccc(Cl)cc2)nc1NCCN(C)C	45	2	i	-6	5	/	/
Cc1ccc(-n2sc3ccccc3c2=O)cc1S(=O)(=O)N1CCCCC1	106*	57*	i	17	87*	89*	76*
CC(C)(C)OC(=O)N[C@@H](Cc1ccccc1)c1nnc(S(=O)(=O)Cc2ccccc2)o1	/	59*	/	48	73*	55*	46*
COc1ccc(/C(N)=N/OC(=O)c2ccc([N+](=O)[O-])c(C)c2)cc1OC	-86	49*	i	46	65*	71*	36*
O=[N+]([O-])c1cccc(-c2ccc(/C=N/NC(=S)Nc3cccc(F)c3)o2)c1	-3	57*	i	47	52*	46*	59*
COc1ccc2c(c1)c1nnc(SC)nc1n2C	/	81*	i	43	63*	66*	81*
COc1ccccc1/C=c1\sc2nc(-c3ccccc3OC)nn2c1=O	-2	50*	/	47	49*	54*	24
CC(C)(C)Sc1ccc(/C=N/O)cc1[N+](=O)[O-]	7	2	i	27	20	/	/
COn1c2c(c3c4no[n+]([O-])c4ccc31)CCCC2	9	13	i	11	26	/	/
Cc1ccc2ccccc2c1COC(=O)c1nonc1N	4	50*	i	26	43*	43*	50*
Cc1cccc(/C=C/C(=O)c2ccc([N+](=O)[O-])o2)c1	103*	89*	i	45	53*	7	98*
CCOC(=O)CN1C(c2ccc(O)cc2)Nc2ccc(Br)cc2C1c1ccccc1 (configuration not stated)	-11	32	i	44	46*	18	/
COc1ccc(C2CC(c3ccccc3)=NN2C(=O)COC(=O)/C=C/c2ccc(O)c(OC)c2)cc1 (configuration not stated)	7	8	i	24	12	/	/
COc1cccc(NC(=S)N2CCC(N(C)CC3CCCO3)CC2)c1 (configuration not stated)	38	-6	i	12	-1	/	/
C=CCn1c(=O)c2ccccc2n2c(SCc3c(C(=O)OCC)oc4ccccc34)nnc12	25	42*	i	35	41*	38*	17
CCN1/C(=C\C(=S)Nc2ccccc2)Sc2ccccc21	-29	50*	i	40	45*	12	43*
Cc1[nH]n(-c2ccccc2)c(=O)c1/C=C1/C=c2ccccc2=N1	-11	/	i	/	/	/	/
COc1ccc(NC(=O)N2CCC(C(=O)c3ccc4c(c3)OCCO4)CC2)cc1	-11	-14	i	15	2	/	/
SMILES	PfHsp90 set2	TIM10 inh	Rce1 inhib	tim23-1 inh	tim10-1 inh	tim10-1 confirm	TIM10 conf
O=C(NCCCN1CCOCC1)c1c(O)c2cc(Br)cc(Br)c2[nH]c1=O	-25	67*	/	46	51*	47*	74*
CCOC(=O)Cc1ccc(NCc2ccc(Cl)cc2)cc1	-12	15	i	7	8	/	/
Cc1cccc(C(=O)N2CCN(S(=O)(=O)N3CCCCCC3)CC2)c1	-16	15	i	9	10	/	/
O=C(Nc1nc2c(Cl)ccc(Cl)c2s1)C1CC1	19	35	i	30	40	/	/
NS(=O)(=O)c1ccc(Cc2ncc(C(F)(F)F)cc2Cl)s1	8	6	i	4	13	/	/
c1ccc(Nc2cccc(Nc3ccccc3)n2)cc1	-6	60*	+	39	64*	57*	-10
Cc1ccccc1NC1=NC(=S)N(c2ccccc2)C12CCOC(C)(C)C2 (configuration not stated)	-11	37	i	30	37	/	/
CC(NC(=O)c1ccncc1)c1ccc(Br)cc1 (configuration not stated)	8	1	i	17	-12	/	/
CCCNc1nc(Cl)nc(NC(C)(C)C)n1	9	13	i	9	18	/	/
O=C(NN=C1c2ccccc2-c2ccccc21)c1ccccn1	-15	48*	i	20	41*	25	39*
CC1(C)CC(=O)C2=C(C1)Nc1ccccc1N=C2	/	41*	i	46	49*	44*	34*
CCOc1ccc(NC(=S)N(Cc2ccc(N(C)C)cc2)Cc2ccco2)cc1	-3	46*	i	38	52*	43*	36*
CCCNC(=O)c1oc2ccc3c(c2c1C)C(O)CC(C)(C)O3 (configuration not stated)	2	2	i	20	22	/	/
COc1ccc(/C=C/C(=O)NC2CC3CCC2C3)cc1 (configuration not stated)	-2	4	i	25	5	/	/
Cc1[nH]c2ccccc2c1C(=O)C(C)OC(=O)c1ccccc1NCCO (configuration not stated)	11	8	i	14	17	/	/
COc1ccc(N2CCN(C(=O)Nc3cccc(C(F)(F)F)c3)CC2)cc1	-11	49*	i	-8	55*	41*	21
CCS(=O)(=O)c1ccc2oc(Nc3cc(C)cc(C)c3)nc2c1	-14	43*	/	43	47*	37*	37*
Cc1cc(C)nc(-n2nc(C)cc2NC(=O)CNCc2ccccc2)n1	/	2	i	4	26	/	/
COCCn1c(SC2CCCCC2=O)nnc1-c1ccncc1 (configuration not stated)	-31	-5	i	-2	13	/	/
Cc1cc(NC(=O)CSc2nnc(C(C)N(C)C)n2-c2ccc(F)cc2)no1 (configuration not stated)	/	-10	i	4	4	/	/
